The list is not random: actives were taken first. Their share in the collection is about 6.8%.
MCF10A rereplic – A quantitative high throughput screen for small molecules that induce DNA re-replication in MCF 10a normal breast cells; AID 624296, 2012; Potency, µM (series often up to 46.1 µM), actives largely listed as activators; hit rate 2.9% among 350,000; MCF 10A DNA re-replication, Hoechst nuclear intensity, 48 h; also: nearly all actives have a fitted effect of over 50% in size
KB-V1 cytotox – qHTS assay for MDR1-selective chemotherapeutics: Primary screen using the drug-selected MDR subline cells KB-V1; KB-V1 MDR cells viability, CellTiter-Glo, 72 h; hit rate 3.4% among 400,000; Potency, µM (doses to about 46.1 µM), actives largely listed as cytotoxic; also: nearly all actives have a fitted effect of over 60% in size
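Following 72 h at 37 degrees C with compound, KB-V1 cell viability was read by CellTiter-Glo luminescence, medium being phenol-red-free DMEM plus 10% FBS; concentration-response parameters came from normalized, curve-fitted qHTS data.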
TSG101-PTAP inh – qHTS Assay for Iinhibitors of HIV-1 Budding by Blocking the Interaction of PTAP/TSG101. Tumor susceptibility gene 101 protein (Homo sapiens), Q99816. Fluorescence polarization, FITC-PTAP peptide / Tsg101 binding. Potency, µM (titrated, usually from 115 µM), usual class: inhibitors. 340,000 tested, under 10 active; active = well fitted inhibition curve with a large enough effect in the main read-out, with a control signal flat, not every such curve was filed as active; inconclusive = small, poorly fitted or top-dose-only effect, or effect the other way, or a change in a side signal; inactive = no such curve, though single readings can be large or run the other way
Target sequence (Q99816 whole entry, looked up): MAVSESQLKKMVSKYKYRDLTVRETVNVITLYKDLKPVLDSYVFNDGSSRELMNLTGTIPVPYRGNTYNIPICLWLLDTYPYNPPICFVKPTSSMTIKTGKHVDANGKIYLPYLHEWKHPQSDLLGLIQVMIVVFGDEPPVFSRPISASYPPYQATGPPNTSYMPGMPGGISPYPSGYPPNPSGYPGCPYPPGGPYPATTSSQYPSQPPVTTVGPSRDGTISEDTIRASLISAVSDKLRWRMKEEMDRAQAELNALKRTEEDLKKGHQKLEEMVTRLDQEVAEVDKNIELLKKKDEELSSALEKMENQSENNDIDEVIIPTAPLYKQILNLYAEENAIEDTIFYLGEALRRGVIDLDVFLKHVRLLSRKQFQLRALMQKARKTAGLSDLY
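FP read-out: FITC-PTAP peptide, 50 nM final, binding Tsg101 binding domain, 10 uM final; 20 min, r.t.; 10 mM HEPES pH 7.5, 0.15 M NaCl, 0.01% Tween 20, 3 mM EDTA, 0.1 mM TCEP.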
KB-3-1 tox – qHTS assay for MDR1-selective chemotherapeutics: Primary screen using the parental adenocarcinoma cell KB-3-1 | Potency, µM (doses to about 46.1 µM), most hits filed as cytotoxic | KB-3-1 viability, CellTiter-Glo ATP luminescence, 72 h | hit rate 1.4% among 400,000; also: nearly all actives have a fitted effect of over 60% in size
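Using CellTiter-Glo luminescence, growth of non-resistant KB-3-1 adenocarcinoma cells is assessed 72 h after pin-tool compound addition at 37 °C. Normalized responses across the concentration series yield fitted curves.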
PINK1 expr mod – A Quantitative High throughput Screen to Identify Chemical Modulators of PINK1 Expression; PINK1 immunofluorescence, high-content cytometry, 24 h; Potency, µM (top dose mostly 76.6 µM), hits mostly activators; hit rate 0.2% among 410,000; active = well fitted activation curve with a large enough effect; inconclusive = small, poorly fitted or top-dose-only effect; cell line not stated here; also: nearly all actives have a fitted effect of over 65% in size
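Compound titrations (5 concentrations, 24 h) on a stable cell line; DMSO and CCCP controls. Endpoint: fixed-cell PINK1 immunofluorescence with mitochondrial, cell and nuclear markers, scanned by microplate cytometer.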
SW480 rerep – A quantitative high throughput screen for small molecules that induce DNA re-replication in SW480 colon adenocarcinoma cells | Potency, µM (doses to about 46.1 µM), usual class: activators | hit rate 1.8% among 340,000 | SW480 DNA re-replication, Hoechst DNA content imaging, 48 h; also: nearly all actives have a fitted effect of over 55% in size
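First, 250 cells per well were seeded. Next, compound or vehicle (23 nL) was pinned in, plates sat 48 hr at 37 C. Finally Hoechst was added for 40 min before fluorescence scanning.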
Numbers stand for hits; n = inactive; u = inconclusive; x = no result given; [ ] = another dose, or the depositor's remark. Unless noted, calls follow the shape of the dose curve; as a rule, active = well fitted curve in the direction sought with a large enough effect; inconclusive = small, poorly fitted or top-dose-only effect, or another doubt; inactive = no such curve, though single readings can be large; an effect the other way counts as inactive or inconclusive.

SMILES	MCF10A rereplic	KB-V1 cytotox	TSG101-PTAP inh	KB-3-1 tox	PINK1 expr mod	SW480 rerep
NS(=O)(=O)c1cc(C2(O)NC(=O)c3ccccc32)ccc1Cl (stereo not drawn)	n	n	n	n	n	n
On1ccccc1=S	6.5µM	u	n	n	u	n
C[C@@]12CCC3C(CCC4=CC(=O)CC[C@]43C)C1CCC2O (stereo partly drawn)	x	x	x	x	n	x
COc1c(C)cc(C(=O)C2CCCN(Cc3cccc(C)n3)C2)cc1C (stereo not drawn)	n	n	n	n	n	n
CN1C(=O)C(=Cc2ccccc2OCCOc2ccc([N+](=O)[O-])cc2)C(=O)N(C)C1=O	u	n	n	n	n	u
CC(=O)c1cn(CC(=O)NCCc2c[nH]c3ccccc23)c2ccccc12	u	14.6µM	n	u	n	n
CCCCCSc1cc(OC)c(CCNC)cc1OC	n	n	n	n	n	u
O=c1c2ccccc2nc(-c2ccoc2)n1-c1ccccc1Cl	n	16µM	n	u	n	n
CCN(CC)C(=O)/C(Cl)=C(\C)OP(=O)(OC)OC	n	x	x	x	x	n
COc1ccc(CN2CCN(C(=O)Cc3ccccc3)CC2)c(OC)c1	u	n	n	n	n	n
O=C1CC(c2cccnc2)=NN1c1ccc(Cl)cc1Cl	u	n	n	n	n	n
C=C1Nc2ccccc2C(=O)N1c1ccccc1C	n	x	x	x	x	n
CCC(=Nc1ccc(OC)cc1OC)c1c(O)n(C)c(=O)n(C)c1=O	n	u	n	u	n	n[9.22 µM]
O=c1[nH]c(=S)n(CCC2=CCCCC2)c(O)c1C=NC1CCN(Cc2ccccc2)CC1	n	5.8µM	n	u	n	n
Cc1ccc(S(=O)(=O)N2CCCCC2)cc1NC(=O)CN1CC=C(c2ccccc2)CC1	u	6.51µM	n	u	n	n
c1ccc(-c2ccc(C(c3ccccc3)n3ccnc3)cc2)cc1 (stereo not drawn)	10.3µM	u	n	n	u	u
CC(C)(C)c1nc(N2CCN(C(=O)c3ccco3)CC2)c2nnn(Cc3ccccc3Cl)c2n1	18µM	12µM	n	n	n	n
CC(=NCCc1c[nH]c2ccccc12)c1c(O)n(Cc2ccccc2)c(=O)[nH]c1=O	u	12µM	n	n	n	15µM
CN(Cc1ccc(OC(F)F)cc1)C(=O)c1ccccc1Sc1ccccc1C#N	u	u	n	n	n	n
C[N+](C)(C)CC1CCCc2ccccc2C1=O (stereo not drawn)	13µM	n	n	u	n	n
COC(=O)C(O)(c1ccc(NC(=S)NC(=O)c2ccc(Cl)cc2Cl)cc1)C(F)(F)F (stereo not drawn)	u	18.4µM	n	u	n	n

Assay outcomes from PubChem BioAssay.
